Source: PubChem BioAssay

Test: JC-1 mitochondrial signal, unstimulated MM1S myeloma – cell-based, JC-1 fluorescence, 24 h, 100 nL compound, profiling panel (AID 1170); note: test concentration not given here
Details: MM1S mitochondrial potential, higher = more signal

Row | SMILES | z-score
1 | COC(=O)[C@@]1(Cc2ccc(F)cc2)[C@H]2c3cc(C(=O)N(C)C)n(CCc4ccc(O)c(O)c4)c3C[C@H]2CN1C(=O)c1ccccc1 | -1.95
2 | CCOC(=O)C1=CC[C@@H](c2ccc(OC)cc2)N(S(=O)(=O)c2ccc(C)cc2)[C@H]1c1ccc(C)cc1 | -0.897
3 | [N-]=[N+]=NCc1ccccc1[C@@H]1OC(c2ccc(OCCCO)cc2)=N[C@]1(Cc1ccccc1N=[N+]=[N-])C(=O)O | 1.44
4 | COC(=O)[C@@]1(Cc2ccccc2)[C@H]2c3cc(C(=O)N(C)C)n(CCSC(=N)N)c3C[C@H]2CN1C(=O)c1ccccc1 | -0.656
5 | Cc1ccc(S[C@]2(C(=O)NC(C)C)CC(=O)N(C3CCCCC3)[C@@H]2c2ccc(CO)cc2I)cc1 | -1.12
6 | COC(=O)C(CC#Cc1ccc2c(c1)[C@]1(C(=O)N2)[C@H](C(=O)N2CCc3cc(OC)c(OC)cc3C2)[C@H]2C(=O)O[C@H](c3ccccc3)[C@H](c3ccccc3)N2[C@@H]1c1ccccc1OCCO)C(=O)OC | -1.42
7 | C=CC[C@@]12N=C(c3ccc(OCCCO)cc3)O[C@@H]1c1ccccc1N(CCC)C2=O | -0.994
8 | CCC(CC)C(O)C1C=CC2C(=O)N(c3ccccc3)C(=O)C2N1Nc1ccccc1F (stereo unspecified) | -0.817
9 | C=C(COC)/C(=C/C[C@H](OC(C)=O)c1ccccc1OCCO)c1cc(C(=O)OC)ccc1OC | -1.29
10 | CN(C)CCCC[C@@H]1NC(=O)[C@@H]2C[C@H](C(=O)NCCCCCN)[C@H](c3cccc(OCCO)c3)N2C1=O | 0.697
11 | COC(=O)C[C@H]1O[C@@]2(C[C@@H]1[Si](C)(C)C)C(=O)N(C)c1ccccc12 | 0.965
12 | NC(=O)N1C(=O)C2C(C1=O)C1C=C(CCCO)C2C(C2CC2)N1Cc1sc2ccccc2c1Cl (stereo unspecified) | 0.193
13 | CCOC(=O)C1=CCC(c2cc3ccccc3[nH]2)N(CCN2CC(C(=O)OCC)=CCC2c2cc3ccccc3[nH]2)C1 (stereo unspecified) | -1.83
14 | COCC(=C=CC[C@H](O)c1ccccc1OCCO)C[C@H](O)COCc1ccccc1 | -0.382
15 | COc1ccc([Si](C)(C)[C@@H]2[C@@H](CC(=O)N3CCC[C@H]3CO)O[C@]3(C(=O)N(Cc4ccc(N5CCOC5=O)cc4)c4ccccc43)[C@H]2C)cc1 | -1.75
16 | C=C(CCCC)C(=O)CC[C@H](OC(=O)c1ccccc1-c1ccccc1C(=O)O)c1ccc(OCCO)cc1 | 0.258

Row | SMILES | z-score
17 | COC(=O)[C@@]1(Cc2ccc(F)cc2)[C@H]2c3cc(C(=O)N4CCCC4)n(Cc4ccccn4)c3C[C@H]2CN1C(=O)c1ccccc1 | -1.65
18 | O=C1NC(=O)C2C1C=CC(C(O)c1ccc([N+](=O)[O-])cc1)N2Nc1ccccn1 (stereo unspecified) | 0.339
19 | CCCC#C[Si](O[C@H](CC)c1cn(Cc2ccccc2)nn1)(C(C)C)C(C)C | -1.16
20 | COCCCNC(=O)[C@@]1(CCC(=O)OC(C)(C)C)COC(c2ccc(OCCCO)cc2)=N1 | 0.012
21 | C=C(CCCC)/C(=C/C[C@H](OC(C)=O)c1cccc(OCCO)c1)c1cnc2ccccc2c1 | -0.209
22 | CN(C)C(=O)[C@]1(Cc2ccccc2)N=C(c2ccc(OCCCO)cc2)O[C@@H]1c1ccccc1CN=[N+]=[N-] | -0.507
23 | Cc1ccc(S[C@]2(C(=O)NCc3ccccc3)CC(=O)N(Cc3ccccc3C(F)(F)F)[C@@H]2c2ccc(CO)cc2)cc1 | -0.216
24 | CCCN1C(=O)[C@]2(CCC(=O)OC(C)(C)C)N=C(c3ccc(OCCCO)cc3)O[C@@H]2c2ccccc21 | -1.54
25 | C[N+](C)(C)CCCC[C@@H]1NC(=O)[C@H]2C[C@@H](C(=O)NCCCCCNC(=O)CS)[C@@H](c3cccc(OCCO)c3)N2C1=O | 0.415
26 | CO[C@H]1O[C@H](CO)[C@@H](OC(=O)Nc2ccccc2-c2ccccc2)[C@H](OC(=O)Nc2ccccc2)[C@H]1OC(=O)Nc1ccccc1 | -0.558
27 | CC(C)=C1C(=O)C(c2ccccc2)=C2CN3C(=O)N(CCc4ccccc4)C(=O)[C@]3(C)[C@H]21 | -1.66
28 | C[C@]1(C(=O)O)c2ccccc2C(=O)N(Cc2cc(F)cc(C(F)(F)F)c2)[C@H]1c1ccc(CO)cc1 | -0.703
29 | CN(C)CCCNC(=O)[C@@]1(Cc2ccccc2I)c2ccccc2C(=O)N(C2CCCCC2)[C@H]1c1ccc(CO)cc1 | -2.49
30 | C#CCN1[C@@H](Cc2ccccc2)C(=O)O[C@H](Cc2ccccc2)[C@@H]1/C=C/C1CC1 | 0.4
31 | CCCc1cc2c(n1CCc1ccc(Cl)cc1)C(C)C1CN(C(=O)c3ccccc3)C(C)(C(=O)OC)C21 (stereo unspecified) | -1.19
